Screening results from PubChem.
D1 agonist = agonists of human D1 dopamine receptor. HEK293 T-REx D1 cells, calcium flux, agonist mode. activation, % at 2 µM. 360,000 tested, 1% active
Target sequence (P21728 whole entry, looked up): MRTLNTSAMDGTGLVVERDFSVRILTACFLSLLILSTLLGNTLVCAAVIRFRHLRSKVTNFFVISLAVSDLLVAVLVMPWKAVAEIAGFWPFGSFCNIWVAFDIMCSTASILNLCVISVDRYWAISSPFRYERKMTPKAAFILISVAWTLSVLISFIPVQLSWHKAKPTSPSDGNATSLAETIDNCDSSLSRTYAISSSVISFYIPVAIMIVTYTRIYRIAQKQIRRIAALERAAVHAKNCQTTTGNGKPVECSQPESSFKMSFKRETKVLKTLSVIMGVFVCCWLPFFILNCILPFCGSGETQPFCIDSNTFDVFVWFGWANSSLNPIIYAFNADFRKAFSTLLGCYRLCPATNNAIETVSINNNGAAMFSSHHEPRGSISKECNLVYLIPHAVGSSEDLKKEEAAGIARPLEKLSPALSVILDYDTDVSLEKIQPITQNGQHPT
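Inducible HEK293 T-REx D1 cells, force-coupled to calcium signalling, were plated at 4000 cells/well with tetracycline and held overnight at 30 C. After no-wash calcium dye loading, compound-evoked calcium rise over 180 s flagged agonists.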
TRHR enhancer = allosterically enhances the human TRH receptor; P34981; TRHR cells, fluo-8 calcium fluorescence, EC20 TRH enhancement; enhancement, % at 2 µM; 360,000 tested, 0.66% active; AID 493056; in the data active = enhancement above about 30%
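TRHR-expressing cells loaded with fluo-8 calcium dye were read kinetically (ex 480/em 530) during compound addition, then stimulated with an EC20 of TRH (10 nM final). Enhancement of the Gq-mediated intracellular calcium response was scored.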
D1 potentiator = enhances dopamine response at the human D1 receptor; P21728; HEK293 TREx D1 cells, calcium flux, dopamine EC20 potentiation; 360,000 tested, 0.036% active; potentiation, % at 10 µM; AID 504651; in the data active = potentiation above about 30%
TRHR ag = activates the human TRH receptor; activation, % at 2 µM; 360,000 tested, 0.18% active; TRHR cells, calcium flux fluo-8, FDSS agonist mode; AID 493084; P34981
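TRHR-expressing cells, plated overnight in medium with 10% serum, were loaded with fluo-8 calcium dye at room temperature. After a 10 s baseline, library compound was pin-added and calcium release was recorded kinetically (ex 480/em 530) as agonist response.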
D1 antagonist = human D1 dopamine receptor antagonism. HEK293 TREx D1 cells, calcium flux, dopamine EC80; hits give low values. activity change, negative = inhibition, % at 10 µM. 360,000 tested, 3.2% active. AID 504652; in the data active = activity change below about -30%
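Calcium flux readout: force-coupled, inducible Hek293 Trex D1 line, cells induced overnight at 30 C with tetracycline, dye-loaded 30–90 min at RT. Antagonism scored against EC80 dopamine challenge given 180 s after compound.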
Large screens that a line does not name were inactive; ! = not confirmed by another sample. Most compounds without a hit are left out; they make up all but 4.6% or so of the library. Cut-off read from the data, not from the text of the source, unless noted: active = activation above about 30%; inactive = the rest.

O=c1cc(C(F)(F)F)[nH]c2c(C(F)(F)F)cccc12	D1 agonist 31.6
CCOC(=O)c1[nH]cnc1C(=O)Nc1ccc(Cl)cc1	none
COc1ccc(OC)c(NC(=O)Cn2c(=O)cc(C)c3c(C)nn(-c4cccc(Cl)c4C)c32)c1	none
CC(OC(=O)c1ccc(NC(=O)CC#N)cc1)C(=O)NCCC1=CCCCC1 (stereo unspecified)	none
O=C(Oc1ccccc1)c1cccc(COC(=O)c2cnccn2)c1	D1 antagonist -58.6
Cc1cc(C)n(-c2nnc(N3CCN(c4ccc(F)cc4)CC3)nn2)n1	D1 antagonist -41.9
Cc1ccc(S(=O)(=O)/C(C#N)=C/c2c(N3CCC(C(N)=O)CC3)nc3c(C)cccn3c2=O)cc1	D1 antagonist -46.6
CCN(CC(=O)Nc1c(F)cccc1F)C(=O)Cc1ccc2c(c1)CCC2	D1 antagonist -34
COc1ccc(/C=C2\CCc3c2nc2ccccc2c3C(=O)O)cc1OC	none
Cc1ccc(C)c(NC(=O)c2ccc(CN3CC(=O)N4CCCCC4C3=O)cc2)c1 (stereo unspecified)	none
CC1(C)CC(=O)C2=C(C1)Nc1ccccc1S2	none
O=S(=O)([O-])CCC[n+]1c(/C=C\Nc2ccccc2)oc2ccc(-c3ccccc3)cc21	D1 agonist 123, TRHR ag 118
O=C(Nc1ccc(Br)cc1)c1cccc(S(=O)(=O)Nc2ccccn2)c1	D1 antagonist -62
CC(=O)c1c(C)oc2c1cc(NS(=O)(=O)c1ccc(Cl)c(C)c1)c1ccccc12	none
Cc1cc2c(s1)c1cnn(Cc3ccc4ccccc4c3)c(=O)c1n2C	none
COc1nnc(-c2ccc(N3CCCCC3)c(NC(=O)c3ccccc3)c2)c2ccccc12	none
CN(C)CCNc1oc(COc2ccc(-c3ccccc3)cc2)nc1C#N	D1 agonist 40
COc1ccc2[nH]c3c(c2c1)CCN1C(=O)N([C@@H](C)C(=O)NCc2ccc(F)cc2)C(=O)[C@]31C	none
Cc1cc(NCc2ccccc2)nc2ccccc12	D1 agonist 34.3, D1 antagonist -66.2
CC(C)c1nc(C(=O)N2CCCC(N3CCN(c4cccc(Cl)c4)CC3)C2)cs1 (stereo unspecified)	none
CCCOc1ccc(-c2c(C(=O)N/N=C/c3ccc(C)cc3)nnn2-c2nonc2N)cc1	none
C[C@@H](O)[C@@H]1NC(=O)c2cc([N+](=O)[O-])cc(I)c2NCC[C@@H](C(N)=O)NC(=O)CNC1=O	none
Cc1cc(Nc2cccc([N+](=O)[O-])c2)n2c(nc3ccccc32)c1C#N	D1 antagonist -35
O=C(COC(=O)C12CC3CC(CC(Br)(C3)C1)C2)Nc1ccc2[nH]c(=O)[nH]c2c1	none
CCOc1ccc(C(=O)NC(Cc2ccccc2)C(=O)OC)cc1 (stereo unspecified)	D1 antagonist -32
COc1ccc(CNC(=O)CCCCCn2c(=O)[nH]c3ccccc3c2=O)cc1	none
COc1ccc(/C(O)=C/c2nc3ccc(C(=O)NCCc4cccc(C)c4)cc3[nH]c2=O)cc1OC	D1 agonist 71
COc1ccc(/C=C(\C#N)C(=O)NCc2ccccc2)cc1O	none (no result: D1 potentiator)
CC(OC(=O)C(C)Oc1ccccc1)C(=O)Nc1ccc(S(=O)(=O)N2CCCCC2)cc1 (stereo unspecified)	none (no result: D1 potentiator)
Cc1cc2c(s1)c1cnn(Cc3cccc(C(F)(F)F)c3F)c(=O)c1n2C	none
COC(=O)c1ccc(NC(=O)Nc2ccc([N+](=O)[O-])cc2)cc1	D1 agonist 35.6, D1 antagonist -43.2
CN(C)CCN(C)Cc1ccccc1Sc1cccc2ccccc12	D1 agonist 51, D1 antagonist -36
O=S(=O)(Nc1cccc(CCc2ccccn2)c1)c1ccc2ccccc2c1	D1 agonist 32.0
O=C1NN(c2ccccc2)C(=O)/C1=C\c1coc2ccc(O)cc2c1=O	D1 antagonist -70
O=C(NCCS(=O)(=O)NCCc1ccccc1)c1ccc2c(c1)OCO2	none
O=C(NCCCN1CCOCC1)c1ccc2c(c1)N(Cc1ccccc1)C(=O)c1ccccc1S2	none
Cc1ccc2nc(N(CCCN(C)C)C(=O)c3ccc(Br)s3)sc2c1	D1 agonist 41.3!
O=c1c2oc3ccccc3c2n(Cc2ccccc2)c(=O)n1Cc1ccc2c(c1)OCO2	none
COc1cccc(NC(=O)c2sc3nc(C)c(C(=O)Nc4ccc(C)cc4C)c(-c4sccc4C)c3c2N)c1	none
CCN(CC(=O)Nc1c(F)cccc1F)C(=O)Cc1ccc2c(c1)OCCO2	none
O=C(Cc1ccccc1)N/N=C/c1ccc(-c2ccc([N+](=O)[O-])cc2)o1	D1 antagonist -54
CN(Cc1ccccc1)C(=O)CSc1nnc(-c2cccc(Cl)c2)o1	D1 agonist 56, D1 antagonist -54
Cc1onc(-c2c(Cl)cccc2Cl)c1C(=O)N1CCCc2ccccc21	D1 agonist 139.0
Cc1ccc(SCC(=O)OCn2nnc3ccccc3c2=O)cc1C	D1 antagonist -33
COc1ccc(-c2oc3ncn4nc(-c5ccc(Cl)cc5)nc4c3c2-c2ccc(OC)cc2)cc1	none
CCCn1c(N2CCN(C)CC2)nc2c1c(=O)[nH]c(=O)n2C	D1 antagonist -31
CC(=O)Nc1nonc1-c1nnc(SCc2ccc(F)cc2Cl)n1C	none
CCOCCCn1c(=N)c(C(=O)NCc2cccnc2)cc2c(=O)n3cc(C)ccc3nc21	D1 agonist 34
COc1ccc(CNS(=O)(=O)c2ccc(C(=O)N(C)C)s2)cc1	none
O=c1[nH][nH]cc1C=Nc1ccc(Oc2ccccc2)cc1	none
O=C(O)c1ccc(NC(=S)N2CCCCC2)cc1	D1 antagonist -73.0
CN(C)CCCNCCCNC(=O)/C=N/O	D1 antagonist -38.3
COc1cccc(OCCCn2cc(/C=C3/C(=N)N4C=C(C)SC4=NC3=O)c3ccccc32)c1	D1 agonist 34
Cc1ccc2oc(C(=O)N(C)Cc3ccc(C)o3)c(C)c2c1	none
O=C(CSCc1cnn(-c2ccccc2)c1-n1cccc1)Nc1ccc(F)cc1F	none
O=C(/C=C/c1ccc(Cl)cc1Cl)Nc1ccc(CN2CCOCC2)cc1	D1 antagonist -38
N#C/C(=C\c1ccc(N2CCOCC2)o1)C(=O)NC1CCCCC1	D1 agonist 69
Cc1ccc(CSc2nncn3c2cc2sccc23)cc1	none
O=[N+]([O-])c1cc(-c2nc(-c3cccnc3)no2)ccc1NCc1ccccc1	none
CN(C)S(=O)(=O)c1ccc2c(c1)C(=O)c1cc(S(=O)(=O)N(C)C)ccc1CC2	none (no result: D1 antagonist)
CC(C)c1ccc(NC(=O)CCCN2C(=O)NC(C)(C)C2=O)cc1	D1 antagonist -52.9
COc1ccc(OCCCCn2c(C3CC(=O)N(c4cccc(Cl)c4)C3)nc3ccccc32)cc1 (stereo unspecified)	none
CC(=O)c1cccc(NC(=O)Cn2c(C)c3cnn(-c4ccccc4)c(=O)c3c2C)c1	none
Cc1cc2nnc(SCc3ccc(F)cc3)n2c2ccccc12	none
Cc1cc(OCC(=O)N[C@@H](CSCc2ccccc2)C(=O)O)c2c(C)c(C)c(=O)oc2c1	TRHR enhancer 40.8
COc1ccccc1N1C(=O)C2C(C(=O)c3ccccc3)=NN(c3ccccc3)C2C1=O (stereo unspecified)	D1 agonist 35
